Compound activity from PubChem.
Sampled rows, rich in hits. Any-hit rate of the full collection: about 8.9%.
mHtt clearance: clearance of mutant huntingtin inclusions, primary screen, imaging, HeLa Exon1htt(103Q)mCFP, confocal imaging; aggregate imaging; zero = plate's median compound well; inhibition, % at 1.5 µM; 0.42% of 47,000 active; AID 853, 2007;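 active = inhibition of aggregate fluorescence above about 70%, also judged a hit by eye on the cell image, limit read from the data, passing the limit was not always enough; inconclusive = no rule stated for this call; inactive = not judged a hit on image review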;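 note: cells exposed to compound for three days before fixation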
WNV protease inh: inhibitors of WNV NS2B-NS3 protease, primary screen, biochemical, fluorogenic substrate | 0.18% of 65,000 active | Genome polyprotein (West Nile virus), P06935 | fluorogenic substrate Ex360/Em465; hits give low values | AID 577, 2007 | z-score (no concentration beside the values); in the data active = z-score below about -3
M1 antagonist: antagonists of rat M1 muscarinic receptor; Muscarinic acetylcholine receptor M1 (Rattus norvegicus), P08482; CHO-M1 cells, Fluo-4 calcium, ACh EC80 antagonist mode; hits give low values; B-score at 10 µM; 3.4% of 64,000 active;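 active = calcium fluorescence response, raw or row-and-column corrected B-score, differing from the plate sample mean either way at a set confidence level, mostly lower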
Target sequence (P08482 whole entry, looked up): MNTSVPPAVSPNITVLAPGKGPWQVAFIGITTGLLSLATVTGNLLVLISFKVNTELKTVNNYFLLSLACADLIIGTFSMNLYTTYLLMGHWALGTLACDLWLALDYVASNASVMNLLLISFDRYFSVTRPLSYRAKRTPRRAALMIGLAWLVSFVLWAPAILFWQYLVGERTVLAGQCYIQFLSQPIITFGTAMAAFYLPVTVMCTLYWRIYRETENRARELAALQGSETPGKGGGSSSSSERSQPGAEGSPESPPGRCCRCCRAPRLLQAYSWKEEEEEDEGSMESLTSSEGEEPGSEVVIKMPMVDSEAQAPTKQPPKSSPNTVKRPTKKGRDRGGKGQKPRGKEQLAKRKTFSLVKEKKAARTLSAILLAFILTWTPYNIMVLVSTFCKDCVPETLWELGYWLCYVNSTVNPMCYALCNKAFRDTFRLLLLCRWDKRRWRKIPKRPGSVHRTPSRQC
D1 mod: D1 CRE-luciferase signal change, two-sided – cell-based, HEK293 D1, dopamine EC30, D1 allosteric modulator project, primary screen | AID 641, 2007 | 5.9% of 58,000 active | D(1A) dopamine receptor (Homo sapiens), P21728 | B-score at 10 µM | dopamine EC30 potentiation; actives deviate in either direction;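 active = luminescence count or its row- and column-corrected plate score outside the 99.7% band of the plate's sample wells, on either side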
M1 agonist: M1 muscarinic receptor agonists, primary screen, CHO-M1 cells, Fluo-4 calcium, agonist mode; Muscarinic acetylcholine receptor M1; Fluo-4 calcium fluorescence; hits give high values; B-score at 10 µM; 3% of 64,000 active; AID 626, 2007;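 active = fluorescence rise, raw or as B-score row- and column-corrected plate score, outside the 99.7% band of its plate's samples, either direction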
M1 antag conf: rat M1 muscarinic receptor antagonists, confirmation, CHO cells, Fluo-4 calcium, duplicate; shares compounds with M1 antagonist; ACh EC80 antagonism; hits give low values; calcium response (max-min fluorescence) at 10 µM; 43% of 1,700 active; AID 677, 2007;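 active = calcium response below the same-plate mean of wells given acetylcholine alone at its 80%-effect dose, minus 3 SD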
mGluR4 antag: human mGluR4 response to M1 antagonist hits, M1 allosteric modulator project, cell-based, antagonist mode, secondary assay 1; shares compounds with M1 antagonist; CHO-mGluR4 calcium flux, Fluo-4 fluorescence, glutamate EC80; hits give low values; fluorescence response (max-min) at 10 µM; 0.9% of 1,700 active; AID 678, 2007;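 active = fluorescence response below the plate's average for near-maximal glutamate wells, less 3 SD of those wells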;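 note: raw unnormalized fluorescence span taken in the window right after glutamate addition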
A number is an active result.

For Cc1nn(C)c(C)c1S(=O)(=O)N(CC(=O)NCCN1CCOCC1)c1ccc(C(C)C)cc1 the results were WNV protease inh inactive, M1 antagonist inactive, D1 mod inactive and M1 agonist inactive.
COCc1[nH]nc2c1C(c1ccsc1)C(C#N)=C(N)O2 (stereo not given) was read as WNV protease inh inactive, M1 antagonist -2.75, D1 mod inactive, M1 agonist inactive, M1 antag conf inactive and mGluR4 antag inactive.
For CCOC(=O)CNC(=O)CSc1nc2cccnc2n1Cc1ccccc1 the results were WNV protease inh inactive, M1 antagonist inactive, D1 mod inactive and M1 agonist inactive.
For O=C(COc1ccc2ccccc2c1CN1CCOCC1)N1CCc2ccccc21 the results were WNV protease inh inactive, M1 antagonist -2.06, D1 mod inactive, M1 agonist inactive, M1 antag conf 336 and mGluR4 antag inactive.
CCOC(=O)N1CC=C2C(C#N)=C(N)C(C#N)(C#N)[C@H](c3ccc(OCC)c(OCC)c3)[C@H]2C1 was read as mHtt clearance inactive, WNV protease inh inactive, M1 antagonist inactive, D1 mod inactive and M1 agonist inactive.
For O=C(CCCc1ccccc1)N1CCc2ccccc21 the results were WNV protease inh inactive, M1 antagonist inactive, D1 mod inactive and M1 agonist inactive.
`COc1ccc(CCC(=O)N2CC(C)OC(C)C2)cc1` (stereo not given) gave mHtt clearance inactive, WNV protease inh inactive, M1 antagonist inactive, D1 mod inactive and M1 agonist inactive.
`CN(Cc1ccccc1)C(=O)C1CCCN(Cc2ccc(Cl)cc2)C1` (stereo not given) gave mHtt clearance inactive.
`CCOC(=O)C1CCN(C(=O)CN(c2ccc3c(c2)OCCO3)S(C)(=O)=O)CC1` gave mHtt clearance inactive.
COc1cc2c(=O)n(Cc3ccco3)c(=O)n(CC(=O)c3ccc(Br)cc3)c2cc1OC was read as WNV protease inh inactive, M1 antagonist inactive, D1 mod inactive and M1 agonist inactive.
O=C(Cn1cc2c(n1)CCCC2)N1CCCc2ccccc21 was read as WNV protease inh inactive, M1 antagonist inactive and M1 agonist inactive.
For CC(C)(C)c1ccccc1OCCN1CCCC1 the results were mHtt clearance inactive, WNV protease inh inactive, M1 antagonist -11, D1 mod inactive, M1 agonist inactive, M1 antag conf 176 and mGluR4 antag inactive.
Screening Cn1c(-c2ccc3c(c2)OCO3)cnc1NCc1ccc(Cl)cc1 returned mHtt clearance inactive, WNV protease inh inactive, M1 antagonist -6.6, D1 mod -4.3, M1 agonist inactive, M1 antag conf 358 and mGluR4 antag inactive.
Screening CC(=O)Nc1ccc(S(=O)(=O)N2CCN(C34CC5CC(CC(C5)C3)C4)CC2)cc1 returned mHtt clearance inactive, WNV protease inh inactive, M1 antagonist -3.1, D1 mod inactive, M1 agonist inactive, M1 antag conf inactive and mGluR4 antag inactive.
`COc1ccc(CN2CCn3ncc(C(=O)Nc4cc(C)cc(C)c4)c3C2=O)cc1` gave mHtt clearance inactive.
For CCCCn1c(=N)n(CC(O)COc2ccccc2)c2ccccc21 (stereo not given) the results were mHtt clearance inactive, WNV protease inh inactive, M1 antagonist -2.34, D1 mod inactive, M1 agonist inactive, M1 antag conf inactive and mGluR4 antag inactive.
For O=C(CSc1nc2cc(Cl)ccc2s1)NC(=O)NCc1ccco1 the results were WNV protease inh inactive, M1 antagonist -2.11, D1 mod inactive, M1 agonist inactive, M1 antag conf inactive and mGluR4 antag inactive.
`COc1ccccc1OCC(O)Cn1c(=N)n(CCN2CCCCC2)c2ccccc21` (stereo not given) gave mHtt clearance inactive, WNV protease inh inactive, M1 antagonist -1.56, D1 mod -2.54, M1 agonist inactive, M1 antag conf inactive and mGluR4 antag inactive.
For Brc1ccc(-c2cnc3n2CCCC3)cc1 the results were WNV protease inh inactive, M1 antagonist -3.02, M1 agonist inactive, M1 antag conf 288 and mGluR4 antag inactive.
For O=C(CSCc1ccccc1)N1CCN(Cc2ccc3c(c2)OCO3)CC1 the results were mHtt clearance inactive, WNV protease inh inactive, M1 antagonist inactive, D1 mod inactive and M1 agonist inactive.
For Cc1ccc(C)n1-n1c(C)nc2sc3c(c2c1=O)CCCCC3 the results were mHtt clearance inconclusive, WNV protease inh inactive, M1 antagonist -5.6, M1 agonist inactive, M1 antag conf 325 and mGluR4 antag inactive.
For CC1(C)Cc2c(sc3c2C2=NCCN2C=N3)CS1 the results were WNV protease inh inactive, M1 antagonist -5.4, M1 agonist inactive, M1 antag conf 411 and mGluR4 antag inactive.
O=S(=O)(c1ccc(OCC(O)CN2CCC(Cc3ccccc3)CC2)cc1)N1CCOCC1 (stereo not given) was read as mHtt clearance inactive, WNV protease inh inactive, M1 antagonist -1, D1 mod inactive, M1 agonist inactive, M1 antag conf inactive and mGluR4 antag inactive.
COc1ccc(S(=O)(=O)C(C#N)c2nc3ccccc3nc2N2CCCCC2)cc1 (stereo not given) was read as mHtt clearance inactive, WNV protease inh inactive, M1 antagonist inactive and M1 agonist inactive.
CC(O)CNC(=O)C1CCN(Cc2ccc(OCc3ccccc3)cc2)CC1 (stereo not given) was read as mHtt clearance inactive, WNV protease inh inactive, M1 antagonist -4.8, D1 mod inactive, M1 agonist inactive, M1 antag conf inactive and mGluR4 antag inactive.
Screening COc1ccc(NC(=O)c2cc(-c3cccnc3)nc3ccc(C)cc23)cc1OC returned mHtt clearance inactive.
Screening CCCc1cc(=O)[nH]c(/N=C(/NC(=O)c2ccccc2)Nc2ccc3c(c2)OCCO3)n1 returned WNV protease inh inactive, M1 antagonist inactive, D1 mod inactive and M1 agonist inactive.
O=C(O)c1ccccc1C(=O)N(Cc1ccccc1)Cc1ccccc1 was read as mHtt clearance inactive.
